Reference: PubChem BioAssay (NCI)
This is part of a sample that, as a whole, favours compounds with a hit. Of some 83,000 tested, about 20% had one in any assay.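 Single-concentration screen, 48 h exposure, 96-well plates. Endpoint: percent growth. Below 10 = active.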 Unmarked numbers belong to inactive results. Activity calls are given as the source filed them.

Assays:
Assay in all cases: NCI-60 one-dose screen, 48 h (100 = growth as untreated, 0 = no growth, -100 = all killed)
Details in all cases: 10 µM unless noted
SK-MEL-2 melanoma = test system: SK-MEL-2 melanoma
EKVX NSCLC = test system: EKVX NSCLC
SN12C renal = test system: SN12C renal
UO-31 renal = test system: UO-31 renal
TK-10 renal = test system: TK-10 renal
ACHN renal = test system: ACHN renal
CAKI-1 renal = test system: CAKI-1 renal
A498 renal = test system: A498 renal
CCRF-CEM leukemia = test system: CCRF-CEM leukemia
MOLT-4 leukemia = test system: MOLT-4 leukemia
SR leukemia = test system: SR leukemia
RPMI-8226 leukemia = test system: RPMI-8226 leukemia
OVCAR-8 ovarian = test system: OVCAR-8 ovarian
OVCAR-5 ovarian = test system: OVCAR-5 ovarian
OVCAR-4 ovarian = test system: OVCAR-4 ovarian
SK-OV-3 ovarian = test system: SK-OV-3 ovarian
IGROV1 ovarian = test system: IGROV1 ovarian
OVCAR-3 ovarian = test system: OVCAR-3 ovarian
HS 578T breast = test system: HS 578T breast
NCI/ADR-RES ovarian = test system: NCI/ADR-RES ovarian

SMILES	growth (SK-MEL-2 melanoma) [%]	growth (EKVX NSCLC) [%]	growth (SN12C renal) [%]	growth (UO-31 renal) [%]	growth (TK-10 renal) [%]	growth (ACHN renal) [%]	growth (CAKI-1 renal)	growth (A498 renal)	growth (CCRF-CEM leukemia)	growth (MOLT-4 leukemia)	growth (SR leukemia)	growth (RPMI-8226 leukemia)	growth (OVCAR-8 ovarian)	growth (OVCAR-5 ovarian)	growth (OVCAR-4 ovarian)	growth (SK-OV-3 ovarian) [%]	growth (IGROV1 ovarian)	growth (OVCAR-3 ovarian)	growth (HS 578T breast)	growth (NCI/ADR-RES ovarian)
Cc1nc2ccccc2c(/C=C/c2ccccc2)c1C(=O)/C=C/c1ccccc1	27	45.9	23.4	35.8	31	17.4	34.7%	74%	6.85% (active)	10.8%	12.3%	8.21% (active)	10.4%	6.51% (active)	38.5%	68.1	18.5%	3.37% (active)	41.9%	7.26% (active)
O=C1/C(=C\c2ccccn2)c2ccccc2N1c1c(Cl)cccc1Cl	48.8	27.2	18.1	16.8	52	19.6	-1.37% (active)	21.3%	8.81% (active)	3.48% (active)	-4.3% (active)	-12.5% (active)	4.47% (active)	122%	3.21% (active)	27.4	8.25% (active)	27.4%	22.9%	-26.7% (active)
COc1cc(/C=C/C(=O)c2ccc(-n3cc(CN4CCN(c5cc6c(cc5F)c(=O)c(C(=O)O)cn6C5CC5)CC4)nn3)cc2)ccc1O	93	85	37.6	52.6	84.9	77.7	52.5%	70.8%	29.9%	68.2%	14.1%	-14.6% (active)	42.7%	84.7%	62.9%	72.3	51.8%	57.3%	73.7%	94.2%
CN(Cc1ccccc1)c1nc(Cl)c(C2CC(c3ccccc3)=NN2c2ccccc2)s1 (stereo not given)	78.5	85.3	103	81.5	115	102	68.7%	105%	94.3%	97.1%	90.8%	84.8%	91.5%	104%	88.5%	85.3	97.2%	105%	103%	98.1%
COc1ccc(C2=CN3CC=CC3CC2=O)cc1 (stereo not given)	96.2	87.3	109	103	82.5	102	95.8%	111%	106%	96%	94.4%	104%	103%	110%	98.9%	102	104%	102%	104%	103%
C#CC#CC#CC#CC#CC#CC#CC#CCC1OC[C@H](COC(=O)O[C@@H](C(=O)O[C@H]2C[C@@]3(O)[C@@H](OC(=O)c4ccccc4)[C@@H]4[C@]5(OC(C)=O)CO[C@@H]5C[C@H](O)[C@@]4(C)C(=O)[C@H](OC(C)=O)C(=C2C)C3(C)C)[C@@H](NC(=O)c2ccccc2)c2ccccc2)O1 (stereo not given in full)	36.2	60.2	31.2	95.1	84.9	69.8	59.5%	-1.18% (active)	15.1%	28.5%	24.6%	15.4%	31.4%	26%	57.5%	53.5	33.2%	9.45% (active)	8.95% (active)	106%
O=C1/C(=C\c2cccc3nccnc23)SC(=S)N1CCc1ccc(O)cc1	108	100	84.9	62.1	121	97.3	79.1%	105%	67.2%	93.1%	92.1%	83%	99.1%	104%	89.4%	110	95.4%	101%	95.4%	96.9%
